Conditions in all cases: concentration: 10 µM; 24 h
Assay [1] has as its system HCC1569. Nature of the assay: cell number relative to DMSO (% of DMSO); higher = more cells (less growth inhibition / toxicity). The essentials: (§1)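 H1.0 nuclear intensity or cell number is expressed as percent of the plate control, with the median of replicates taken. HCC1569 and TDF cells were treated with compounds at 10 µM for 24 h at 37 °C, in triplicate, then fixed and immunostained for H1.0 with DAPI as a nuclear stain. HCC1569 values were smoothed to correct for positional effects.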

The subject of assay [2] is TDF. The assay is described as above. The essentials: as §1
The subject of assay [3] is TDF. Nature of the assay: H1.0 immunofluorescence intensity relative to DMSO (% of DMSO); higher = stronger H1.0 induction, active = 120 or more. The essentials: as §1
In assay [4] the test system is HCC1569. The assay can be described thus: H1.0 immunofluorescence intensity relative to DMSO (% of DMSO); higher = stronger H1.0 induction, active = 140 or more. Put shortly: as §1

± gives the standard deviation of the averaged measurements.
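Throughout, for H1.0 immunofluorescence intensity relative to DMSO: TDF is a line of transformed human dermal fibroblasts of mesenchymal origin.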
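Throughout, for cell number relative to DMSO: TDF denotes transformed human dermal fibroblasts of mesenchymal origin.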

On to `C[N+](C)(C)CC#CCN1CCCC1=O.[I-]` [Oxotremorine methiodide], for which the cell number in assay [1] was determined as 106; in assay [2] it was 97. In addition, the H1.0 immunofluorescence intensity is 100 (inactive) in assay [3] and 98.8 (inactive) in assay [4].
Consider `Cl.c1ccc2c(c1)OCC(C1=NCCN1)O2` (configuration not stated) [Idazoxan hydrochloride], for which the cell number was 102 in assay [1] and 98.8 in assay [2]. Further, the results for the H1.0 immunofluorescence intensity in assay [3] and in assay [4] were 99.6 (inactive) and 99 (inactive), respectively.
Taken in the same sequence, the figures for `CC(=O)OCC12CCC(C)=CC1OC1C(O)C(OC(C)=O)C2(C)C12CO2` (configuration not stated) [Diacetoxyscirpenol] were 56.8, 13.6, 128 (active) and 95.6 (inactive).
Regarding `CP(=O)([O-])C1=CC[NH2+]CC1`, the cell number in assay [1] is 96.6; in assay [2] it was 98.6. The H1.0 immunofluorescence intensity in assay [3] was 91.8 (inactive); in assay [4], 102 (inactive).
Turning to `C=CCN1CCC23c4c5ccc(O)c4OC2C(=NNC(=O)c2ccccc2)CCC3(O)C1C5` (configuration not stated) [Naloxone benzoylhydrazone], the cell number in assay [1] turned out to be 99.7; in assay [2], 118. For the same compound, the values for the H1.0 immunofluorescence intensity in assay [3] and in assay [4] were 101 (inactive) and 93.3 (inactive), respectively.
On to `Cl.NCC(O)c1cc(O)c(O)cc1F` (configuration not stated) [6-Fluoronorepinephrine hydrochloride], for which the cell number worked out at 99.2 in assay [1] and 111 in assay [2]. Moreover, the figures for the H1.0 immunofluorescence intensity in assay [3] and in assay [4] were 89.4 (inactive) and 83.2 (inactive), respectively.
For `Cl.NCCc1ccc(S(=O)(=O)F)cc1` [4-(2-Aminoethyl)benzenesulfonyl fluoride hydrochloride], the figures for the cell number in assay [1] and in assay [2] were 100 and 107, respectively. The H1.0 immunofluorescence intensity in assay [3] is 93.2 (inactive); in assay [4], 88.6 (inactive).
`N#CC(OC1OC(COC2OC(CO)C(O)C(O)C2O)C(O)C(O)C1O)c1ccccc1` (configuration not stated) [Amygdalin]: the values for the cell number in assay [1] and in assay [2] were 103 and 91.7, respectively. Moreover, the H1.0 immunofluorescence intensity in assay [3] was 100 (inactive); in assay [4], 90.7 (inactive).
For `CC1=CC23C(=O)C(C=C(CO)C(O)C2(O)C1O)C1C(CC3C)C1(C)C` (configuration not stated) [Ingenol], the results for the cell number in assay [1] and in assay [2] were 102 and 107, respectively. The H1.0 immunofluorescence intensity in assay [3] is 94.7 (inactive); in assay [4], 80 (inactive).
Taken in the same sequence, the figures for `CN1C2CCC1CC(OC(c1ccccc1)c1ccccc1N)C2` (configuration not stated) [Aminobenztropine] were 103, 97.9, 94.1 (inactive) and 90.2 (inactive).
As for `CC=C(C)C(=O)OC1CCC2(C)C3CCC4C5(O)CC(O)C6(O)C(CN7CC(C)CCC7C6(C)O)C5(O)CC42OC13O` (configuration not stated) [Cevadine], the cell number in assay [1] turned out to be 99.9; in assay [2], 99.4. For the same compound, the H1.0 immunofluorescence intensity in assay [3] was 96.4 (inactive); in assay [4], 93 (inactive).
Taken in the same sequence, the figures for `O=c1[nH]c2ccccc2n1C1CCN(CCCC(c2ccc(F)cc2)c2ccc(F)cc2)CC1` [Pimozide] were 81.2 ± 11, 90.7 ± 1.7, 107 (inactive) and 144 (active).
Regarding `CN1CCc2cccc(Cl)c2CC1.Cl`, the cell number came to 103 in assay [1] and 98.7 in assay [2]. The H1.0 immunofluorescence intensity was 96.2 (inactive) in assay [3] and 86.7 (inactive) in assay [4].
On to `CC(=O)OC1C(c2ccc(=O)oc2)C2(C)CCC3C(CCC4CC(O)CCC43C)C23OC13` (configuration not stated) [Cinobufagin], for which the cell number in assay [1] is 53.5; in assay [2] it was 42.2. Further, the H1.0 immunofluorescence intensity in assay [3] is 115 (inactive); in assay [4] it was 99.5 (inactive).
Regarding `OC1CN2CCC(O)C2C(O)C1O` (configuration not stated) [Castanospermine], the results for the cell number in assay [1] and in assay [2] were 100 and 104, respectively. Besides, the values for the H1.0 immunofluorescence intensity in assay [3] and in assay [4] were 89.5 (inactive) and 90.4 (inactive), respectively.
Regarding `Br.NC1CCc2cc(O)c(O)cc2C1` (configuration not stated) [6,7-ADTN hydrobromide], the cell number in assay [1] worked out at 104; in assay [2], 103. The H1.0 immunofluorescence intensity in assay [3] was 93.1 (inactive); in assay [4] it was 92.4 (inactive).
Regarding `Cl.O=C1CC2OCC=C3CN4CCC56c7ccccc7N1C5C2C3CC46` (configuration not stated), the cell number in assay [1] came out at 103 ± 5.8; in assay [2] it was 102 ± 1.1. Moreover, the H1.0 immunofluorescence intensity is 94.3 (inactive) in assay [3] and 94.2 (inactive) in assay [4].
For the compound `Cc1c(N)nc(C(CC(N)=O)NCC(N)C(N)=O)nc1C(=O)NC(C(=O)NC(C)C(O)C(C)C(=O)NC(C(=O)NCCc1nc(-c2nc(C(=O)NCCC[S+](C)C)cs2)cs1)C(C)O)C(OC1OC(CO)C(O)C(O)C1OC1OC(CO)C(O)C(OC(N)=O)C1O)c1cnc[nH]1.O=S(=O)([O-])O` (configuration not stated) [Bleomycin sulfate], the cell number worked out at 93.1 in assay [1] and 99.4 in assay [2]. Further, the values for the H1.0 immunofluorescence intensity in assay [3] and in assay [4] were 88.5 (inactive) and 99.1 (inactive), respectively.
With `COCC1OC(=O)c2coc3c2C1(C)C1=C(C3=O)C2CCC(=O)C2(C)CC1OC(C)=O` (configuration not stated) [Wortmannin], the cell number in assay [1] came out at 43.3; in assay [2], 91.8. For the same compound, the H1.0 immunofluorescence intensity in assay [3] is 90.9 (inactive); in assay [4], 140 (inactive).
For `CCCN1CCCC(c2cccc(O)c2)C1.Cl` (stereo not drawn) [R(+)-3PPP hydrochloride], the values for the cell number in assay [1] and in assay [2] were 104 and 106, respectively. Moreover, the H1.0 immunofluorescence intensity in assay [3] is 88.2 (inactive); in assay [4], 103 (inactive).
As to `CCCCCC(C=CC=CCC=CCC=CCCCC(=O)O)OO` (configuration not stated), the cell number in assay [1] came to 106; in assay [2] it was 100. The H1.0 immunofluorescence intensity in assay [3] was 96.4 (inactive); in assay [4], 113 (inactive).
With `CCCCCC=CCC=CCCCCCCCC(=O)NCCO` [Anandamide (18:2,n-6)], the figures for the cell number in assay [1] and in assay [2] were 100 and 108, respectively. Moreover, the H1.0 immunofluorescence intensity in assay [3] is 99.1 (inactive); in assay [4], 94.4 (inactive).
With `NC(=NCCCC(N)C(=O)O)N[N+](=O)[O-]` [NG-Nitro-L-arginine], the cell number in assay [1] came to 104; in assay [2], 96.7. In addition, the H1.0 immunofluorescence intensity in assay [3] was 89.6 (inactive); in assay [4], 90 (inactive).
